AMPAR-TARP mod = modulators of GluA2-stargazin AMPA receptor complexes, primary screen, cell-based, membrane potential dye. HEK293 GluA2+stargazin, membrane potential dye (FDSS), glutamate EC50; hits were called plate by plate, in both directions. calls only at 30 µM. hit rate 3.5% among 40,000. AID 1259245, 2017;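 active = any of four per-well response measures lying three or more SD from its plate-wide compound average, in either direction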
GIRK2 act = activators of NPY4-receptor-primed GIRK2 channels, summary, cell-based, HEK293, thallium flux | G protein-activated inward rectifier potassium channel 2 (Homo sapiens), P48051 | HEK293 GIRK2/NPY4 cells, thallium flux fluorescence | activation (% efficacy), % for hits at 37.5 µM | 34,000 tested, under 10 active;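 active = primary screen hit, no activity in plain HEK293 cells, and in GIRK2-only cells above 5% efficacy rising with concentration; inactive = the rest, including fluorescent compounds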;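 also: efficacy is normalized control-subtracted fluorescence 15 s after thallium addition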
Target sequence (P48051 whole entry, looked up): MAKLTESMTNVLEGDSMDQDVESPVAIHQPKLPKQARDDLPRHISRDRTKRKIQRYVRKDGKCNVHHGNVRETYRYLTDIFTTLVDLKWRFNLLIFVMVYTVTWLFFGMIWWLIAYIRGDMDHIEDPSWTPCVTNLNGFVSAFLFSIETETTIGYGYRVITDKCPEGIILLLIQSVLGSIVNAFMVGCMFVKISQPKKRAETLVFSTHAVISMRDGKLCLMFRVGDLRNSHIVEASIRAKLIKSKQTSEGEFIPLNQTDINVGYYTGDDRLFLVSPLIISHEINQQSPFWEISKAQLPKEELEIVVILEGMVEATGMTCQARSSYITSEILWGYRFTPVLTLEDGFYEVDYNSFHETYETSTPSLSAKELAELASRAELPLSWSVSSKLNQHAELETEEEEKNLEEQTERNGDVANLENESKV
Starred values were filed as active, the others as inactive; i = inactive; . = no result shown; + = active, no number; ! = a repeat was not active. This excerpt belongs to a sample that is enriched for hits.

SMILES	AMPAR-TARP mod	GIRK2 act
Cc1ccc(-c2nnc(CN3CCC(Cc4ccccc4)CC3)o2)cc1	+!	i
O=C(NCc1ccccc1Cl)c1coc(NC(=O)c2ccco2)n1	i	i
Cc1ccc(-n2nc3c(c2-n2cccc2)CN(C(=O)c2cnccn2)C3)cc1C	i	100.0%*
COc1ccc(-c2nnc(-c3ccncc3)o2)cc1OC	+	.
COc1ccc(OC)c(S(=O)(=O)NCC(c2ccc(C)cc2)N2CCOCC2)c1 (stereo not drawn)	i	.
COc1ccccc1C(=O)Nc1nnc(-c2ccc(Br)s2)o1	.	i
O=C(Nc1nc(C(=O)N2CCc3ccccc3C2)co1)c1ccco1	+	i
CCOC(=O)c1ccccc1NC(=O)CN1CCC(c2cccs2)CC1	.	i
COc1ccc(C(=O)Nc2nnc(-c3ccncc3)o2)cc1OC	+	.
CN1C(=O)CCc2cc(NC(=O)c3ccc4c(c3)OCO4)ccc21	+	.
CC(O)(CNC(=O)COc1ccc2ccccc2c1)c1ccccc1 (stereo not drawn)	i	i
CS(=O)(=O)N1CCCCC1C(=O)N(Cc1ccccc1)Cc1ccccc1 (stereo not drawn)	+	i
CS(=O)(=O)c1ccc(C(=O)Nc2nnc(-c3cccnc3)o2)cc1	+	i
CS(=O)(=O)N1CCC(C(=O)NCCn2ncc3c(N4CCCCC4)ncnc32)CC1	i	.
FC(F)(F)c1ccccc1-c1ccc(-c2nnc(-c3ccco3)o2)o1	i	.
Cc1ccc(-n2nc3c(c2-n2cccc2)CN(C(=O)c2ccno2)C3)cc1C	i	i
CS(=O)(=O)c1ccc(NC(=O)C2CCCN2S(=O)(=O)c2ccc(Cl)s2)cc1 (stereo not drawn)	i	i
CS(=O)(=O)c1ccc(C(=O)Nc2nnc(-c3ccc(Br)s3)o2)cc1	i	i
COc1ccc(N2CCN(C(c3cccs3)C(C)NS(=O)(=O)c3ccc(Cl)cc3)CC2)cc1 (stereo not drawn)	+	.
CNC(=O)c1cccc(-c2noc(C3CN(C(=O)Nc4cccc(C(F)(F)F)c4)C3)n2)c1	.	i
COc1cccc(OCC(=O)NCC(C)(O)c2ccc(-c3ccccc3)cc2)c1 (stereo not drawn)	+	i
COc1ccc(-c2nnc(NC(=O)c3ccc(F)cc3)o2)cc1OC	i	i
CN(C)C(=O)Cc1ccc(NC(=O)Cc2ccc(Cl)cc2)cc1	i	i
Cc1ccc(-c2ccc(OCCNS(=O)(=O)c3ccc(C)cc3C)nn2)cc1	i	i
CCOC(=O)C1=C(C)NC(=O)NC1c1cccc2ccccc12 (stereo not drawn)	i	.
SMILES	AMPAR-TARP mod	GIRK2 act
COc1ccc(N2CCN(C(c3cccs3)C(C)NS(=O)(=O)c3ccc(F)cc3)CC2)cc1 (stereo not drawn)	i	.
CN(c1ccsc1C(=O)Nc1ccc(F)c(F)c1)S(=O)(=O)c1ccccc1	i	i
CCCCN1C(=O)CCc2cc(NC(=O)c3ccc4c(c3)OCO4)ccc21	i	i
CCS(=O)(=O)Nc1ccc2c(c1)CCCN2S(=O)(=O)c1ccc(OC)cc1	i	.
CN(c1ccsc1C(=O)Nc1ccc2c(c1)OCCO2)S(=O)(=O)c1ccccc1	+!	i
Cc1cccc(-n2nnc(C(=O)NCc3ccc(Cl)cc3)c2N)c1	i	i
Cc1ccc(S(=O)(=O)Nc2ccccc2-c2nc3ccccc3[nH]2)cc1	i	i
Cc1ccc(-c2nnc(CN3CCN(Cc4ccccc4)CC3)o2)cc1	i	i
CN(C)C(=O)Cc1ccc(NC(=O)Nc2ccc(Cl)c(Cl)c2)cc1	+	i
Cc1cc(C)nc(-n2nc(C(C)(C)C)cc2OCC(=O)N2CCN(c3ccccc3)CC2)n1	.	i
O=C(/C=C/c1ccco1)N1CCC(c2ccsc2)CC1	i	i
Cc1ccc(-n2nc3c(c2-n2cccc2)CN(C(=O)c2ccsc2)C3)cc1	+	i
CN(C1CC1)S(=O)(=O)c1ccc(C(=O)Nc2ccc3c(c2)OCO3)cc1	+	i
c1ccc(-c2nnc(-c3ccncc3)o2)cc1	i	.
COc1ccc(C(=O)Nc2nnc(-c3ccc(Br)s3)o2)cc1OC	+	i
CCSc1nc(-c2ccccc2)c(NC(=O)c2ccc(S(=O)(=O)N(C)C)cc2)s1	i	i
CC(C)(C)n1nc2c(c1-n1cccc1)CN(C(=O)c1cccs1)C2	i	i
CC1=C(C(=O)OC(C)(C)C)C(c2ccccc2F)NC(=O)N1 (stereo not drawn)	+	.
CS(=O)(=O)N1CCCC(C(=O)N(Cc2ccccc2)Cc2ccccc2)C1 (stereo not drawn)	i	i
CN(C1CCCC1)S(=O)(=O)c1ccc(C(=O)Nc2ccc3c(c2)OCO3)cc1	i	.
